Experiment [1] in a line: antimalarial activity against Dd2 strain (AID 2302;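 active means growth inhibition above 50% at the single 2 µM test dose, taken to imply half-maximal potency below 2 µM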;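 further: 0% = DMSO untreated growth and 100% = chloroquine plus artemisinin killed control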). The conditions noted are these: P. falciparum Dd2 in RBCs, LDH growth readout, 72 h; at 2 µM; stronger effect = higher value.
A short description of experiment [2]: human hepatoma cell viability loss – ATP luminescence, cytotoxicity control for P. falciparum antimalarial project, primary screen (AID 2303;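 active means inhibition above 50%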;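 further: 0% = DMSO wells and 100% = digitonin-killed cells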). The note with it: HepG2 viability, 24-48 h, at 10 µM, stronger effect = higher value.
Experiment [3] addresses L-lactate dehydrogenase (Plasmodium falciparum (isolate CDC / Honduras)) (UniProt Q27743). The experiment can be described thus: PfLDH activity inhibition – cell lysate, 3D7 strain, counter-screen for P. falciparum growth inhibition project (AID 2304).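 Further: 0% = vehicle and 100% = reference inhibitor.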 The note with it: P. falciparum 3D7 crude extract, LDH APAD/NBT absorbance; at 2 µM; stronger effect = higher value.
A short description of experiment [4]: inhibition of 3D7 malaria parasite growth – strain 3D7 (AID 2306).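 Further: 0% = DMSO wells and 100% = chloroquine plus artemisinin control wells.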 The note with it: P. falciparum 3D7 erythrocytic growth, LDH absorbance, 72 h; at 2 µM; stronger effect = higher value.
Experiment [5] has as its target Calcium-dependent protein kinase 1 (Plasmodium falciparum (isolate 3D7)) (UniProt P62344). In words: PfCDPK1 kinase inhibitors, biochemical, TCAMS library (AID 1159585; cut-off not given, nearly all actives have IC50 up to about 0.98 µM;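 further: inhibitors leave more ATP so luminescence rises with inhibition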). The note with it: recombinant PfCDPK1, Kinase-Glo ATP depletion luminescence. (In Kinase-Glo more light means more ATP remaining.)
Experiment [6] deals with Plasmodium falciparum protein kinase 6 (PK6, PF3D7_1337100) (UniProt Q8IDW1). The experiment can be described thus: PfPK6 kinase inhibitors, biochemical, TCAMS library (AID 1159586). The note with it: recombinant PfPK6, Kinase-Glo ATP depletion luminescence.
The target of experiment [7] is Protein kinase 7 (PK7), Plasmodium falciparum 3D7 (PF3D7_0213400) (UniProt Q7YTF7). The experiment can be described thus: inhibition of Plasmodium PK7 catalytic activity – biochemical, TCAMS antimalarial set, Kinase-Glo luminescence (AID 1159587). The conditions noted are these: recombinant PfPK7, Kinase-Glo ATP depletion luminescence.
Experiment [8] addresses Calcium-dependent protein kinase 4 (Plasmodium falciparum (isolate 3D7)) (UniProt Q8IBS5). In words: PfCDPK4 kinase inhibitors, biochemical, TCAMS library (AID 1159588; cut-off not given, nearly all actives have IC50 up to about 0.91 µM). The note with it: recombinant PfCDPK4, Kinase-Glo ATP depletion luminescence.

Unmarked numbers belong to inactive results. For some of these results: Measured potencies and affinities stand elsewhere. Active and inactive are the calls of the source. Unless noted, how the calls were made is not given here.

Calcium-dependent protein kinase 4 (Plasmodium falciparum (isolate 3D7)), sequence (Q8IBS5 whole entry, looked up): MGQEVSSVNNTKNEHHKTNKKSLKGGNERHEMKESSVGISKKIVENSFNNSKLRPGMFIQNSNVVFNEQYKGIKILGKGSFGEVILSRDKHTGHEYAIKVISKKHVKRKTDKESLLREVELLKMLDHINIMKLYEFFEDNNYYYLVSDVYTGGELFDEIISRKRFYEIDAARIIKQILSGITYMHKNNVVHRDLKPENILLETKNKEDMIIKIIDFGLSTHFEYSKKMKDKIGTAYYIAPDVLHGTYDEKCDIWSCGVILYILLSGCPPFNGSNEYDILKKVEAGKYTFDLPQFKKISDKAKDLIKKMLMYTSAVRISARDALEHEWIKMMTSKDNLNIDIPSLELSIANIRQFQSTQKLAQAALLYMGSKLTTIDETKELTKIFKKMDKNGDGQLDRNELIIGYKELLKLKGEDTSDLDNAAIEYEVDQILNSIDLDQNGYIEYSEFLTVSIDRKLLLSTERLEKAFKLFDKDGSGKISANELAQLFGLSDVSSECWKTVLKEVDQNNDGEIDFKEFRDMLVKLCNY
L-lactate dehydrogenase (Plasmodium falciparum (isolate CDC / Honduras)), sequence (Q27743 whole entry, looked up): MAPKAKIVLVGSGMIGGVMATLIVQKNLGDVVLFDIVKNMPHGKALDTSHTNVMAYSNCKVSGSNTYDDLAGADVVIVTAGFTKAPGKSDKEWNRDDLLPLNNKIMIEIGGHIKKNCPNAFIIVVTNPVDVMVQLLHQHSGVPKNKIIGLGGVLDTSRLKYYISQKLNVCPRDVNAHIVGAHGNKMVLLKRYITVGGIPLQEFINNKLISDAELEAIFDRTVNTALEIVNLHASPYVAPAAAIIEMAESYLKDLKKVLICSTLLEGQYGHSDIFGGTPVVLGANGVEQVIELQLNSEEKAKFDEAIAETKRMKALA
Calcium-dependent protein kinase 1 (Plasmodium falciparum (isolate 3D7)), sequence (P62344 whole entry, looked up): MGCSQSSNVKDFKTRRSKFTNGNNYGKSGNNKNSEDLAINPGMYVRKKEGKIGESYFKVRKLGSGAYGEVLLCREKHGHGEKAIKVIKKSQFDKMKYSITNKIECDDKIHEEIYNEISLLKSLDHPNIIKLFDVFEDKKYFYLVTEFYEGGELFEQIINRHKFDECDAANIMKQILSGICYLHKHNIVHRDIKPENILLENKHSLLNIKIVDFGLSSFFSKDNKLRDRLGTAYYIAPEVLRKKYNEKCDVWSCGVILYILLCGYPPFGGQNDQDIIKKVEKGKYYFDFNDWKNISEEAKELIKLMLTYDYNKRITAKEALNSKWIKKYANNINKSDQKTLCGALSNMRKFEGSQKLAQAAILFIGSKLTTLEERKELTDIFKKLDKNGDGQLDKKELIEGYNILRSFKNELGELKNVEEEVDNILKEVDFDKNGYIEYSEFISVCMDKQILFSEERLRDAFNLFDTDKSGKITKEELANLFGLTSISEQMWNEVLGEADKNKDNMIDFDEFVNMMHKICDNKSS
Plasmodium falciparum protein kinase 6 (PK6, PF3D7_1337100), sequence (Q8IDW1 1-305): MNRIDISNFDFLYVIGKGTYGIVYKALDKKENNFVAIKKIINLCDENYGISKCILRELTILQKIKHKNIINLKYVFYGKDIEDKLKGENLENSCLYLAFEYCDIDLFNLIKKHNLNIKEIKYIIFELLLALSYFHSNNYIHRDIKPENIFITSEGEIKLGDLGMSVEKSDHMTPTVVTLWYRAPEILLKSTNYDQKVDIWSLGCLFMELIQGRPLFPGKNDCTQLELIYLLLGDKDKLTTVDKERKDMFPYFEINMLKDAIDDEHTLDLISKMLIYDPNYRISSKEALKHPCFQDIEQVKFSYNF
Protein kinase 7 (PK7), Plasmodium falciparum 3D7 (PF3D7_0213400), sequence (Q7YTF7 1-343): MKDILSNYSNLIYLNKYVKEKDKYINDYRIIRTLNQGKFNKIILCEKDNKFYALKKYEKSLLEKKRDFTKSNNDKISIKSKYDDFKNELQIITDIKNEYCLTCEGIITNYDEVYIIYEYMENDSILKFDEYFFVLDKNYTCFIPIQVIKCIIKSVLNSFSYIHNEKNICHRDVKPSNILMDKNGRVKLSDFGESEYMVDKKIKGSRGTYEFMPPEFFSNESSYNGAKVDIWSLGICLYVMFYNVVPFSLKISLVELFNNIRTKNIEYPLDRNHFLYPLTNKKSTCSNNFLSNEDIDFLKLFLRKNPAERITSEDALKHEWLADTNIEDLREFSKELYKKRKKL

On to `O=C(NCCc1ccccc1)N(Cc1ccccc1-c1ccc(CNC2CCCC2)cc1)C1CCN(Cc2ccccc2)CC1`, for which the values for the growth inhibition in experiment [1] and in experiment [4] were 95% (active) and 96% (active), respectively. In addition, the inhibition in experiment [2] was 96% (active); in experiment [3] it was 1%. Also, the result in experiment [5], in experiment [6], in experiment [7] and in experiment [8] was inactive.
As for `CCCCOC(=O)c1ccc(Nc2cc(C)nc3ccc(OC)cc23)cc1`, the figures for the growth inhibition in experiment [1] and in experiment [4] were 96% (active) and 100% (active), respectively. For the same molecule, the figures for the inhibition in experiment [2] and in experiment [3] were 4% and -5%, respectively. The outcome in experiment [5], in experiment [6], in experiment [7] and in experiment [8] was inactive.
With `CCC(=O)NC(c1ccco1)c1cc(Cl)c2cccnc2c1O` (stereo not given), the growth inhibition is 74% (active) in experiment [1] and 89% (active) in experiment [4]. The inhibition in experiment [2] is 58% (active); in experiment [3], -5%. In addition, the result in experiment [5], in experiment [6], in experiment [7] and in experiment [8] was inactive.
For the molecule `CC(=O)c1ccc(NC(=O)Nc2ccc3nccc(N4CCN(C)CC4)c3c2)cc1`, the figures for the growth inhibition in experiment [1] and in experiment [4] were 93% (active) and 101% (active), respectively. In addition, the inhibition was 2% in experiment [2] and -1% in experiment [3]. The result in experiment [5], in experiment [6], in experiment [7] and in experiment [8] was inactive.
`COCCSc1nc2scc(C)c2c(=O)n1Cc1cccc(OC)c1`: the growth inhibition in experiment [1] is 33%; in experiment [4], 92% (active). The inhibition is 0% in experiment [2] and -8% in experiment [3]. Further, the outcome in experiment [5], in experiment [6], in experiment [7] and in experiment [8] was inactive.
Consider `CC(C)(C)c1nn(-c2ccc(Cl)cc2)c2[nH]c(=O)c(CNCc3ccc4c(c3)OCO4)cc12`, for which the growth inhibition in experiment [1] is 98% (active); in experiment [4], 100% (active). Moreover, the results for the inhibition in experiment [2] and in experiment [3] were 15% and 7%, respectively. Besides, the outcome in experiment [5], in experiment [6], in experiment [7] and in experiment [8] was inactive.
Consider `CCCCCCN1CCC(CNCc2cccc([N+](=O)[O-])c2)CC1`, for which the growth inhibition in experiment [1] is 15%; in experiment [4], 95% (active). Further, the results for the inhibition in experiment [2] and in experiment [3] were 16% and -1%, respectively. The result in experiment [5], in experiment [6], in experiment [7] and in experiment [8] was inactive.
For the molecule `CC(C)[C@@H](NC(=O)NC1CCC(CCN2[C@@H]3CC[C@H]2CC(OC(=O)C(CO)c2ccccc2)C3)CC1)C(O)(c1ccccc1)c1ccccc1` (stereo not given in full), the growth inhibition in experiment [1] is 56% (active); in experiment [4], 96% (active). Further, the inhibition in experiment [2] is 19%; in experiment [3], 2%. The outcome in experiment [5], in experiment [6], in experiment [7] and in experiment [8] was inactive.
Regarding `Cc1ccc(-c2nc(N3CCN(C(=O)c4ccco4)CC3)c3ccccc3n2)cc1`, the growth inhibition in experiment [1] was 75% (active); in experiment [4], 90% (active). Also, the inhibition in experiment [2] was -8%; in experiment [3], 3%. Further, the outcome in experiment [5], in experiment [6], in experiment [7] and in experiment [8] was inactive.
Take `COc1ccc2nccc([C@@H](O)CN3CCC(NCc4nc5c([N+](=O)[O-])cccc5[nH]4)CC3)c2c1`: the growth inhibition in experiment [1] was 84% (active); in experiment [4] it was 101% (active). Also, the inhibition was 13% in experiment [2] and -2% in experiment [3]. The outcome in experiment [5], in experiment [6], in experiment [7] and in experiment [8] was inactive.
Consider `Cc1[nH]c(C)c(-c2csc3ccccc23)c(=O)c1Cl`, for which the growth inhibition in experiment [1] is 75% (active); in experiment [4] it was 97% (active). Further, the figures for the inhibition in experiment [2] and in experiment [3] were 7% and 6%, respectively. Moreover, the outcome in experiment [5], in experiment [6], in experiment [7] and in experiment [8] was inactive.
As to `COc1ccc(NC(=O)[C@H](CC(C)C)Nc2ccnc(Nc3ccccc3)n2)cc1`, the growth inhibition is 32% in experiment [1] and 92% (active) in experiment [4]. Also, the inhibition in experiment [2] is -7%; in experiment [3] it was 3%. Moreover, the outcome in experiment [5], in experiment [6], in experiment [7] and in experiment [8] was inactive.
Turning to `Cc1ccc(CNC(=O)[C@H](Cc2ccccc2)Nc2cc(C)nc(NCC3CCCCC3)n2)cc1`, the growth inhibition is 89% (active) in experiment [1] and 101% (active) in experiment [4]. Also, the inhibition in experiment [2] is -10%; in experiment [3], 0%. The result in experiment [5], in experiment [6], in experiment [7] and in experiment [8] was inactive.
`CN(C)CCC(O)(c1ccc(Br)cc1)c1cccnc1` (stereo not given): the growth inhibition is 1% in experiment [1] and 96% (active) in experiment [4]. For the same molecule, the inhibition in experiment [2] was 22%; in experiment [3] it was 5%. For the same molecule, the result in experiment [5], in experiment [6], in experiment [7] and in experiment [8] was inactive.
Regarding `Cn1nc(-c2cccc(CNC3CCc4ccccc43)c2)c2cnc(NC3CCCC3)nc21` (stereo not given), the growth inhibition in experiment [1] is 23%; in experiment [4], 100% (active). In addition, the inhibition in experiment [2] was 14%; in experiment [3], -1%. The outcome in experiment [5], in experiment [6], in experiment [7] and in experiment [8] was inactive.
For the molecule `CN(C)Cc1c(O)ccc2[nH]c(-c3cccc(F)c3)nc12`, the growth inhibition in experiment [1] is 71% (active); in experiment [4], 99% (active). The figures for the inhibition in experiment [2] and in experiment [3] were 9% and -2%, respectively. Moreover, the result in experiment [5], in experiment [6], in experiment [7] and in experiment [8] was inactive.
Take `COc1ccc(NC(=O)[C@H](CC(C)C)Nc2cc(C)nc(NCCOc3ccccc3)n2)cc1`: the values for the growth inhibition in experiment [1] and in experiment [4] were 65% (active) and 100% (active), respectively. The values for the inhibition in experiment [2] and in experiment [3] were -1% and 4%, respectively. The result in experiment [5], in experiment [6], in experiment [7] and in experiment [8] was inactive.
In the case of `CC(=O)c1c(Cc2cccc(C(F)(F)F)c2)c[nH]c1C`, the growth inhibition in experiment [1] is 92% (active); in experiment [4], 94% (active). Besides, the inhibition is 6% in experiment [2] and 7% in experiment [3]. Also, the result in experiment [5], in experiment [6], in experiment [7] and in experiment [8] was inactive.
In the case of `CCN1CCN(c2cc(C)c3cc(NC(=O)c4cccc(OC)c4)ccc3n2)CC1`, the figures for the growth inhibition in experiment [1] and in experiment [4] were 15% and 99% (active), respectively. Also, the results for the inhibition in experiment [2] and in experiment [3] were 5% and 3%, respectively. Further, the outcome in experiment [5], in experiment [6], in experiment [7] and in experiment [8] was inactive.
Regarding `CCC1CCc2cc(N)cc(-c3nc4c(c(C)nn4CC)c(=O)[nH]3)c2O1` (stereo not given), the figures for the growth inhibition in experiment [1] and in experiment [4] were 42% and 86% (active), respectively. In addition, the inhibition is -3% in experiment [2] and -4% in experiment [3]. Further, the result in experiment [5], in experiment [6], in experiment [7] and in experiment [8] was inactive.

One may read the inhibition as the relative decrease from the control value, in per cent.

These data come from PubChem BioAssay.
